From PubChem BioAssay AID1159580 (chemical genetic matrix, 2015)
About 2,000 (36%) of roughly 5,500 compounds were called active. Inconclusive results (about 18%) are left out. Cut-off read from the data, not from the text of the source: active = normalized growth mostly below about 0.91 (no sharp cut-off); inconclusive = no clear call, values can overlap the other calls; inactive = mostly above about 0.92. The list shows a part of the results.

Experiment: chemical genetic growth profiling, strain panel (AID 1159580);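 note: tested at 20 µM; growth read once vehicle control cultures reached saturation at 30 °C; 1 = growth at the plate median or of vehicle wells; lower values mean less growth of the strain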
Details: S. cerevisiae deletion strains, growth OD
[1] = locus YAL013W, strain DEP1, active compounds read low
[2] = locus YBR229C, strain ROT2, active compounds read low
[3] = locus YDL101C, strain DUN1, active compounds read low
[4] = locus YDR150W, strain NUM1, active compounds read low
[5] = locus YEL061C, strain CIN8, active compounds read low
[6] = locus YGR078C, strain PAC10, active compounds read low
[7] = locus YHR030C, strain SLT2, active compounds read low
[8] = locus YHR087W, strain rtc3, active compounds read low
[9] = locus YJR043C, strain POL32, active compounds read low
[10] = locus YJR075W, strain HOC1, active compounds read low
[11] = locus YKL190W, strain CNB1, active compounds read low
[12] = locus YLR039C, strain RIC1, active compounds read low
[13] = locus YLR058C, strain SHM2 (second series), active compounds read low
[14] = locus YLR085C, strain ARP6, active compounds read low
[15] = locus YLR262C, strain YPT6, active compounds read low
[16] = locus YML094W, strain GIM5, active compounds read low
[17] = locus YMR219W, strain ESC1, active compounds read low
[18] = locus YMR263W, strain SAP30, active compounds read low
[19] = locus YNL153C, strain GIM3, active compounds read low
[20] = locus YNL298W, strain CLA4 (second series), active compounds read low
[21] = locus YNL322C, strain KRE1, active compounds read low
[22] = locus YNR030W, strain Alg12, active compounds read low
[23] = locus YOL006C, strain TOP1, active compounds read low
[24] = locus YPL055C, strain LGE1, active compounds read low
[25] = locus YPL241C, strain CIN2, active compounds read low
[26] = locus YPR135W, strain CTF4, active compounds read low

Measured: normalized growth

Cc1ccc(-c2nn(-c3ccccc3)c(=O)c3ccccc23)cc1C
inactive: [1] 0.953 | [2] 0.968 | locus YCL061C, strain MRC1, active compounds read low 0.967 | [3] 0.957 | [4] 0.978 | [6] 0.955 | locus YGR229C, strain SMI1, active compounds read low 0.984 | [8] 0.922 | locus YJL187C, strain SWE1, active compounds read low 0.979 | [9] 0.998 | [10] 0.908 | [11] 0.977 | [13] 0.967 | [16] 0.922 | [17] 0.962 | [18] 0.937 | [19] 0.992 | [20] 0.936 | [21] 0.964 | [22] 0.918 | [23] 0.804 | [24] 0.928 | [25] 0.917
active: [5] 0.908 | [7] 0.504 | [12] 0.634 | [14] 0.736 | [15] 0.629 | [26] 0.612

CC(=O)C1C(=O)CC(c2ccc(Cl)cc2)CC1=O (configuration not stated)
inactive: [16] 0.901 | [20] 0.849 | [23] 0.774 | [26] 0.718
active: [1] 0.342 | [2] 0.454 | [3] 0.425 | locus YDL134C, strain PPH21, active compounds read low 0.854 | [4] 0.489 | [5] 0.867 | [6] 0.463 | [7] 0.199 | [8] 0.541 | [9] 0.585 | [10] 0.444 | [11] 0.848 | [12] 0.218 | [13] 0.761 | [14] 0.529 | [15] 0.219 | [17] 0.562 | [18] 0.268 | locus YMR307W, strain GAS1, active compounds read low 0.218 | [19] 0.512 | [21] 0.796 | [22] 0.855 | [24] 0.211 | [25] 0.845
